# Assay results taken from article PMC7862700, “An all-to-all approach to the identification of sequence-specific readers for epigenetic DNA modifications on cytosine”.
# Legend:
# Test in all cases: DAPPL (digital affinity profiling via proximity ligation, sequencing); 10 mM Tris-HCl pH 7.5, 50 mM NaCl, 1 mM DTT, 4% glycerol, room temperature, 30 min; GST-TFs on glutathione beads, 16-mer random dsDNA library, 0.1% formaldehyde crosslink after washing; high values mean tight binding
# FEV = molecular target: T1, FEV (Homo sapiens, UniProt Q99581 1-238); conditions: protein: recombinant; tags: N-terminal GST; dsDNA, one strand shown
# T1 sequence: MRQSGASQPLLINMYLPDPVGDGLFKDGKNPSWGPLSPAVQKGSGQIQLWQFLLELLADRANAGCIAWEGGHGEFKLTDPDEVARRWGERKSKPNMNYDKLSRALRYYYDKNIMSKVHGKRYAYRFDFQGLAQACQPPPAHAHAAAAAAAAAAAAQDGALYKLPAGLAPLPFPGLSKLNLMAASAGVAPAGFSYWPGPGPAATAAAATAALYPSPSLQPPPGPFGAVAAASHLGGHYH
# In short: (§1)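 Yeast served to express human transcription factors as GST fusions, which were then captured on glutathione beads and labelled with DNA barcodes. Pooled with a tag-only sample, they were incubated with 200 nmole of a 16-mer random double-stranded DNA library for 30 min at room temperature in Tris/NaCl/DTT/glycerol buffer, washed, crosslinked with 0.1% formaldehyde, ligated by proximity, amplified by PCR and sequenced. Dividing each hexamer's read frequency for a factor by its frequency for the tag-only sample gives the binding signal.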
# ETV5 = ETV5 (Homo sapiens, UniProt P41161 1-510); conditions: protein: recombinant; tags: N-terminal GST; dsDNA, one strand shown
# ETV5, sequence (P41161 whole entry): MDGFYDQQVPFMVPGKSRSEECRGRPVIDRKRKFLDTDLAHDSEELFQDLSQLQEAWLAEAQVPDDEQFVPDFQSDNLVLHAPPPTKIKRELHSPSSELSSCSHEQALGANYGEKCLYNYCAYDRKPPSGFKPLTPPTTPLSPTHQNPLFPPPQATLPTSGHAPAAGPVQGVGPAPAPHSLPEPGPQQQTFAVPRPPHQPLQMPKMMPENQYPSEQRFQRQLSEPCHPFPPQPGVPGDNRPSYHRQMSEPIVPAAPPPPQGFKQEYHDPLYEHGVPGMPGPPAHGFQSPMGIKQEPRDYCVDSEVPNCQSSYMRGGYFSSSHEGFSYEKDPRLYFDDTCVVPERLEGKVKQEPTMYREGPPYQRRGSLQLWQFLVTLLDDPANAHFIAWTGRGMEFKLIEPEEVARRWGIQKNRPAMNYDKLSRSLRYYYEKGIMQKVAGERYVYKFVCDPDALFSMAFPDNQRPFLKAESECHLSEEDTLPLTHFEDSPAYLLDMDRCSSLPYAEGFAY
# In short: as §1
# HSF1 = HSF1 (Homo sapiens, UniProt Q00613 1-529); conditions: protein: recombinant; tags: N-terminal GST; chain copies: 3; dsDNA, one strand shown
# HSF1, sequence (Q00613 whole entry): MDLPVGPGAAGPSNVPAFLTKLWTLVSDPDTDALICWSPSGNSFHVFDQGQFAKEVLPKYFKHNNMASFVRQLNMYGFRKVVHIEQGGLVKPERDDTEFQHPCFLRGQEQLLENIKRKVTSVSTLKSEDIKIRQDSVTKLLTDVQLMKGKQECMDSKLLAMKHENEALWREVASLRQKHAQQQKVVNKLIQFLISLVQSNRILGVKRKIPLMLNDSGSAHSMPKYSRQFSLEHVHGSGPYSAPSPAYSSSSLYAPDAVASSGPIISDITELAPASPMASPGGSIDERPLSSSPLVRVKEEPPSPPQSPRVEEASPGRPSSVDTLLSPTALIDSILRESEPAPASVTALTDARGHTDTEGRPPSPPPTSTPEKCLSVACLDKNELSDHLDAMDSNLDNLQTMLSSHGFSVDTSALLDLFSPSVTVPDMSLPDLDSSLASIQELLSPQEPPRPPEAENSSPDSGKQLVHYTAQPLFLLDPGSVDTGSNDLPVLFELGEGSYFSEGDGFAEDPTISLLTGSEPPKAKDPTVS
# In short: as §1
# SPIC = molecular target: T2, SPIC (Homo sapiens, UniProt Q8N5J4 1-248); conditions: protein: recombinant; tags: N-terminal GST; dsDNA, one strand shown
# T2 sequence: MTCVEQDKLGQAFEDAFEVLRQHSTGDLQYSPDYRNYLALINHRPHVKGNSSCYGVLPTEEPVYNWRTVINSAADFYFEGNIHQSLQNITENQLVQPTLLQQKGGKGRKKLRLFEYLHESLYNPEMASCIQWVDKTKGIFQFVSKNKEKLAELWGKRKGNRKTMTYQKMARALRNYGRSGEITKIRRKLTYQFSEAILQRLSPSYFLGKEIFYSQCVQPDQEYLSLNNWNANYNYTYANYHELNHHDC
# In short: as §1
# ELF4 = ELF4 (Homo sapiens, UniProt Q99607 1-663); conditions: protein: recombinant; tags: N-terminal GST; dsDNA, one strand shown
# ELF4, sequence (Q99607 whole entry): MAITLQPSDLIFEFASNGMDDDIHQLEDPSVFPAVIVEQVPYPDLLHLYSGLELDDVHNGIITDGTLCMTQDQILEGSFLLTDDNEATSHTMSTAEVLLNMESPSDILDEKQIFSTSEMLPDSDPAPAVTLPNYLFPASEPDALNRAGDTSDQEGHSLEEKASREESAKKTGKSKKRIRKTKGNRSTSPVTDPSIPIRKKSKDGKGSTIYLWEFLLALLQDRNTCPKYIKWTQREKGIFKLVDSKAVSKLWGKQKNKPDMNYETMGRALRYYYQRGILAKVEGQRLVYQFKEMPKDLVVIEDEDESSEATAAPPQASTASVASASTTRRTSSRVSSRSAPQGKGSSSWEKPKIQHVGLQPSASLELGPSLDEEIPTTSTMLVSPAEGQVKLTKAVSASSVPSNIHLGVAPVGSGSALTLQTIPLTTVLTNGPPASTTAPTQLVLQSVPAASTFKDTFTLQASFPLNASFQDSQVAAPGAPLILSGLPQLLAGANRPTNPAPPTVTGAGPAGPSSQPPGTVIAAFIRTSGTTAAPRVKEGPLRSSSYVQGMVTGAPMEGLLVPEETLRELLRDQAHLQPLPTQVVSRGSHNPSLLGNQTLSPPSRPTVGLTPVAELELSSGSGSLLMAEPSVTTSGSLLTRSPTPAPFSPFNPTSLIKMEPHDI
# In short: as §1
# ELK4 = molecular target: T3, ELK4 (Homo sapiens, UniProt P28324-2 1-405); conditions: protein: recombinant; tags: N-terminal GST; dsDNA, one strand shown
# T3 sequence: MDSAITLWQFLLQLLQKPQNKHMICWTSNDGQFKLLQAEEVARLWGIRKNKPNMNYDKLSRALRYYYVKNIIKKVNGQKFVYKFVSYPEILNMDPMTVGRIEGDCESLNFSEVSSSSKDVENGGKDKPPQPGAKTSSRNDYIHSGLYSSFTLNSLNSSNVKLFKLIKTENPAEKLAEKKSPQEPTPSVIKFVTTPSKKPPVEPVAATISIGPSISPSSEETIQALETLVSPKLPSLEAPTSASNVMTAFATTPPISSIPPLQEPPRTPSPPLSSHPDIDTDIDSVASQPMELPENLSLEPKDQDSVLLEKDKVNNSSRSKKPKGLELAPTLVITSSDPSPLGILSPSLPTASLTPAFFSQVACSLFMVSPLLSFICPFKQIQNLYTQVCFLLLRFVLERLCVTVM
# In short: as §1
# ETV2 = molecular target: T4, ETV2 (Homo sapiens, UniProt O00321 1-342); conditions: protein: recombinant; tags: N-terminal GST; dsDNA, one strand shown
# T4 sequence: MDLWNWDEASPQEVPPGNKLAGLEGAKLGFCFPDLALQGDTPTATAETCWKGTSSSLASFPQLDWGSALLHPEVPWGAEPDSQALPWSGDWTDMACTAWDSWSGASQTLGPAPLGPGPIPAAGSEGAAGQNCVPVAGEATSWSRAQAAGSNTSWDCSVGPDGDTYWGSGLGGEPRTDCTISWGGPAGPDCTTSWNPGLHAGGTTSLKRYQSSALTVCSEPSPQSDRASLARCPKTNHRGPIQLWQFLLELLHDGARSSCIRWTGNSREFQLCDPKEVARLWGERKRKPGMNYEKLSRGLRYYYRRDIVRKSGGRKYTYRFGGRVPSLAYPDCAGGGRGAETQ
# In short: as §1
# ELF3 = molecular target: T5, ELF3 (Homo sapiens, UniProt P78545 1-371); conditions: protein: recombinant; tags: N-terminal GST; dsDNA, one strand shown
# T5 sequence: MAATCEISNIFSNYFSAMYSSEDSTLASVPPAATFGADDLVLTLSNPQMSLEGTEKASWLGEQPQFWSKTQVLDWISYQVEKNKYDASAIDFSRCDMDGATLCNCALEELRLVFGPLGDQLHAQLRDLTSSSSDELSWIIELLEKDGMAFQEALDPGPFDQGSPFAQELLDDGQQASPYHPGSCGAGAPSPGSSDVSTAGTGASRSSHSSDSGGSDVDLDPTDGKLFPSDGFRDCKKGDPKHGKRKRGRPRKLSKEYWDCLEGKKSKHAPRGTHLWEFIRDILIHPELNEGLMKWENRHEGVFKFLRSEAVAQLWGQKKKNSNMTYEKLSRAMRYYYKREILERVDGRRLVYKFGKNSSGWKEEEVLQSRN
# In short: as §1
# CRX = CRX (Homo sapiens, UniProt O43186 1-299); conditions: protein: recombinant; tags: N-terminal GST; dsDNA, one strand shown
# CRX, sequence (O43186 whole entry): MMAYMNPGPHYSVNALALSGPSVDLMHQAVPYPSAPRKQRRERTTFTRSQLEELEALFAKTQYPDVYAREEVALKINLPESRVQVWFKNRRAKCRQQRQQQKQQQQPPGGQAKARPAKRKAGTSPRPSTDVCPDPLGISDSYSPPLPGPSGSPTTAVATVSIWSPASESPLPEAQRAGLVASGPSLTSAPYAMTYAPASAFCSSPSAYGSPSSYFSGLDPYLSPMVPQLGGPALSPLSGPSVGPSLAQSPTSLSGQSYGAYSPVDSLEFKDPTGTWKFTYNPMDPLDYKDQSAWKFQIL
# In short: as §1
# ETV1 = ETV1 (Homo sapiens, UniProt P50549 1-477); conditions: protein: recombinant; tags: N-terminal GST; dsDNA, one strand shown
# ETV1, sequence (P50549 whole entry): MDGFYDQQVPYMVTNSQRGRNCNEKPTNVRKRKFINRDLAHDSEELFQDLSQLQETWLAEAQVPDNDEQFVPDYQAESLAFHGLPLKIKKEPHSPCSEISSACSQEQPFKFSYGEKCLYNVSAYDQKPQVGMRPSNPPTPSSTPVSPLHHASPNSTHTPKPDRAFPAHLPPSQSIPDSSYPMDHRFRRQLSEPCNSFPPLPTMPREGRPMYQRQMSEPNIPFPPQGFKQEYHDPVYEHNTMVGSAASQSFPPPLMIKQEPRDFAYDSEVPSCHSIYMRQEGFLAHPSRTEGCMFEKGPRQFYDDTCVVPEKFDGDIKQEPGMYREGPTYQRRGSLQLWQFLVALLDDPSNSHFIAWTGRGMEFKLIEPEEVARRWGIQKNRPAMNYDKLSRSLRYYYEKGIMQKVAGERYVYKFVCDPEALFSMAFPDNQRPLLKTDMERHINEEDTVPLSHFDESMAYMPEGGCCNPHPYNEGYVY
# In short: as §1
# ERF = molecular target: T6, ERF (Homo sapiens, UniProt P50548 1-548); conditions: protein: recombinant; tags: N-terminal GST; dsDNA, one strand shown
# T6 sequence: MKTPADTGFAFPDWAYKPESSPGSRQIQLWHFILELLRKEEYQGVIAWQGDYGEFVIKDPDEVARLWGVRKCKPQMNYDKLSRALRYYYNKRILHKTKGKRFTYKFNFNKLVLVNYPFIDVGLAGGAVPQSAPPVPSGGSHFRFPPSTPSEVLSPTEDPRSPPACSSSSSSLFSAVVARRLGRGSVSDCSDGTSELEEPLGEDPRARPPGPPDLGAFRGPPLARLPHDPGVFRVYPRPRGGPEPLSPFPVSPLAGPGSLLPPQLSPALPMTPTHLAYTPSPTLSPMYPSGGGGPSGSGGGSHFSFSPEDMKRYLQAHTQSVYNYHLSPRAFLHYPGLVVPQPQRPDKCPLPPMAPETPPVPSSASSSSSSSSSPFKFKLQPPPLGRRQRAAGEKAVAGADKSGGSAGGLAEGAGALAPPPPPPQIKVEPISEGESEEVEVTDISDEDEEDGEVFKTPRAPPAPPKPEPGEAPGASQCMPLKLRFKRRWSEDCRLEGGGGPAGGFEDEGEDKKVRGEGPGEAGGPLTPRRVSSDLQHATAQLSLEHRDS
# In short: as §1
# ETV3L = molecular target: T7, ETV3L (Homo sapiens, UniProt Q6ZN32 1-361); conditions: protein: recombinant; tags: N-terminal GST; dsDNA, one strand shown
# T7 sequence: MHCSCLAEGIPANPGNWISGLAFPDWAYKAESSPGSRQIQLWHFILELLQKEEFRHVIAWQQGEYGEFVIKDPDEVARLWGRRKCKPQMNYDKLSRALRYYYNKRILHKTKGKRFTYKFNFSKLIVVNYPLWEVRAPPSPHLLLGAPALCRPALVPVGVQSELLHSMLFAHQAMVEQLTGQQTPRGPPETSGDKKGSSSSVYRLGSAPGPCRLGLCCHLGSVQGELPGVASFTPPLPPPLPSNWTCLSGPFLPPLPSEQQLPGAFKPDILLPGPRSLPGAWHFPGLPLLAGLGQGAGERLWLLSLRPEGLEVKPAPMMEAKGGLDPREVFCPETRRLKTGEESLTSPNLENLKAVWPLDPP
# In short: as §1
# ETS2 = molecular target: T8, ETS2 (Homo sapiens, UniProt P15036 1-469); conditions: protein: recombinant; tags: N-terminal GST; dsDNA, one strand shown
# T8 sequence: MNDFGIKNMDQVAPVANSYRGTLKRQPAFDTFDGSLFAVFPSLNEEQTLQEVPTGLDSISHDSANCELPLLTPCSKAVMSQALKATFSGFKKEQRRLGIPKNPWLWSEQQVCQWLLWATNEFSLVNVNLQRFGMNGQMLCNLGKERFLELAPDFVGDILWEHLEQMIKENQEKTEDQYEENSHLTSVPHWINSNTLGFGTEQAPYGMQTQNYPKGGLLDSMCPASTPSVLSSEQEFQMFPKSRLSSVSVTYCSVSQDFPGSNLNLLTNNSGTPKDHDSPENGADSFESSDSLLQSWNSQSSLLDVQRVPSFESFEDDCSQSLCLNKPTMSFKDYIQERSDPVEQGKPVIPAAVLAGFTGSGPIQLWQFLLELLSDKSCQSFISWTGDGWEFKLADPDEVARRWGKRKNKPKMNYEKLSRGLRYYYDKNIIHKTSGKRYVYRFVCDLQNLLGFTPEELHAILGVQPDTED
# In short: as §1
# SPDEF = molecular target: T9, SPDEF (Homo sapiens, UniProt O95238 1-335); conditions: protein: recombinant; tags: N-terminal GST; dsDNA, one strand shown
# T9 sequence: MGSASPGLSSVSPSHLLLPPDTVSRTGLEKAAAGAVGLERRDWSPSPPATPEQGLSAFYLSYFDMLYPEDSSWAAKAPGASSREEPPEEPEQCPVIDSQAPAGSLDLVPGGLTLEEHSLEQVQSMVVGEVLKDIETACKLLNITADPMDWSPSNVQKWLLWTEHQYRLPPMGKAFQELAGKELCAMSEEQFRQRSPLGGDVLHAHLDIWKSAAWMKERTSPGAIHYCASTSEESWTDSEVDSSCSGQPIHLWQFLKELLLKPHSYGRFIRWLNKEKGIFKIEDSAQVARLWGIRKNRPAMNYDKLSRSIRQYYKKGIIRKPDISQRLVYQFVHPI
# In short: as §1
# ETV7 = molecular target: T10, ETV7 (Homo sapiens, UniProt Q9Y603 1-341); conditions: protein: recombinant; tags: N-terminal GST; dsDNA, one strand shown
# T10 sequence: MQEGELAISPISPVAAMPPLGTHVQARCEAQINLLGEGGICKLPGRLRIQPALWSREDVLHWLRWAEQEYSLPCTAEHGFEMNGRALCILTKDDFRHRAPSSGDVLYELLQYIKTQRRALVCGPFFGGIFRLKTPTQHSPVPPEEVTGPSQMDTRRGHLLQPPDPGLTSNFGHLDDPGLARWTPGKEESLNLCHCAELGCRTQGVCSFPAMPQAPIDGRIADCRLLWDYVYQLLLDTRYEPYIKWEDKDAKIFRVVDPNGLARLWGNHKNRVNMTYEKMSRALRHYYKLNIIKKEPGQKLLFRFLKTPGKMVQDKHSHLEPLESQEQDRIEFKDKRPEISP
# In short: as §1
# ELF5 = molecular target: T11, ELF5 (Homo sapiens, UniProt Q9UKW6-2 1-255); conditions: protein: recombinant; tags: N-terminal GST; dsDNA, one strand shown
# T11 sequence: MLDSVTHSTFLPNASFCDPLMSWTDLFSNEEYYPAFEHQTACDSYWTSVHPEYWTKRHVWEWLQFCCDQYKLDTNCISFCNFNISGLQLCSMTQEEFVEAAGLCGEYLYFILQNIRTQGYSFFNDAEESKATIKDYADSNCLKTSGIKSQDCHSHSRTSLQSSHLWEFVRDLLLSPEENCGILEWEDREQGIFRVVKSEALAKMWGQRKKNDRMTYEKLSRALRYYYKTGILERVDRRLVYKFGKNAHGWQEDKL
# In short: as §1
# ETV3 = molecular target: T12, ETV3 (Homo sapiens, UniProt P41162-2 1-143); conditions: protein: recombinant; tags: N-terminal GST; dsDNA, one strand shown
# T12 sequence: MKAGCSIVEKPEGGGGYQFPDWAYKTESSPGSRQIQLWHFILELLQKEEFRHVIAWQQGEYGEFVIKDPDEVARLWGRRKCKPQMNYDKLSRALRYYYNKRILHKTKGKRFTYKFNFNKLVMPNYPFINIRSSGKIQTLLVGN
# In short: as §1
# ETV6 = ETV6 (Homo sapiens, UniProt P41212 1-452); conditions: protein: recombinant; tags: N-terminal GST; dsDNA, one strand shown
# ETV6, sequence (P41212 whole entry): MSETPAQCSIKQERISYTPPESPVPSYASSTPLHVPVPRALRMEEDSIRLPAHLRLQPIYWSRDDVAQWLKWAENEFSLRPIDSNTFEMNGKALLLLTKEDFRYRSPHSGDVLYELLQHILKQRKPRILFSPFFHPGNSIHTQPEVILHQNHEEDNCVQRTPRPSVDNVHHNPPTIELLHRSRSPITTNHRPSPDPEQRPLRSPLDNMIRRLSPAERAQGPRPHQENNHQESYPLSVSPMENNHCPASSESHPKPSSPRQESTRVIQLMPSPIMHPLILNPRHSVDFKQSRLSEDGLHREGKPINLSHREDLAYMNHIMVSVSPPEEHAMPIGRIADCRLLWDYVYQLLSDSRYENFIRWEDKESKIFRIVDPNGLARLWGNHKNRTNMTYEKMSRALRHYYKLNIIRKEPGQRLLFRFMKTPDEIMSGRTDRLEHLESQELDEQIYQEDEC
# In short: as §1
sequence,measurement,setting,value
TGTCTT,binding signal,FEV,"1.27 fold enrichment (6-mer frequency, TF over GST control)"
same,binding signal,ETV5,"1.24 fold enrichment (6-mer frequency, TF over GST control)"
same,binding signal,HSF1,"1.13 fold enrichment (6-mer frequency, TF over GST control)"
same,binding signal,SPIC,"1.39 fold enrichment (6-mer frequency, TF over GST control)"
same,binding signal,ELF4,"1.19 fold enrichment (6-mer frequency, TF over GST control)"
same,binding signal,ELK4,"1.17 fold enrichment (6-mer frequency, TF over GST control)"
same,binding signal,ETV2,"1.18 fold enrichment (6-mer frequency, TF over GST control)"
same,binding signal,ELF3,"1.25 fold enrichment (6-mer frequency, TF over GST control)"
same,binding signal,CRX,"1.3 fold enrichment (6-mer frequency, TF over GST control)"
same,binding signal,ETV1,"1.24 fold enrichment (6-mer frequency, TF over GST control)"
same,binding signal,ERF,"1.28 fold enrichment (6-mer frequency, TF over GST control)"
same,binding signal,ETV3L,"1.32 fold enrichment (6-mer frequency, TF over GST control)"
same,binding signal,ETS2,"1.28 fold enrichment (6-mer frequency, TF over GST control)"
same,binding signal,SPDEF,"1.28 fold enrichment (6-mer frequency, TF over GST control)"
same,binding signal,ETV7,"1.25 fold enrichment (6-mer frequency, TF over GST control)"
same,binding signal,ELF5,"1.39 fold enrichment (6-mer frequency, TF over GST control)"
same,binding signal,ETV3,"1.38 fold enrichment (6-mer frequency, TF over GST control)"
same,binding signal,ETV6,"1.16 fold enrichment (6-mer frequency, TF over GST control)"
